Experimental findings from PubChem BioAssay (Tox21) are described below.

Results filed as inconclusive are left out. A call without a number means that no potency is given here. The source made the active and inactive calls. Calls come from the whole dose curve.
Potency is the fitted concentration of half-maximal effect.

Sequence of Acetylcholinesterase (Homo sapiens) (P22303 whole entry, looked up): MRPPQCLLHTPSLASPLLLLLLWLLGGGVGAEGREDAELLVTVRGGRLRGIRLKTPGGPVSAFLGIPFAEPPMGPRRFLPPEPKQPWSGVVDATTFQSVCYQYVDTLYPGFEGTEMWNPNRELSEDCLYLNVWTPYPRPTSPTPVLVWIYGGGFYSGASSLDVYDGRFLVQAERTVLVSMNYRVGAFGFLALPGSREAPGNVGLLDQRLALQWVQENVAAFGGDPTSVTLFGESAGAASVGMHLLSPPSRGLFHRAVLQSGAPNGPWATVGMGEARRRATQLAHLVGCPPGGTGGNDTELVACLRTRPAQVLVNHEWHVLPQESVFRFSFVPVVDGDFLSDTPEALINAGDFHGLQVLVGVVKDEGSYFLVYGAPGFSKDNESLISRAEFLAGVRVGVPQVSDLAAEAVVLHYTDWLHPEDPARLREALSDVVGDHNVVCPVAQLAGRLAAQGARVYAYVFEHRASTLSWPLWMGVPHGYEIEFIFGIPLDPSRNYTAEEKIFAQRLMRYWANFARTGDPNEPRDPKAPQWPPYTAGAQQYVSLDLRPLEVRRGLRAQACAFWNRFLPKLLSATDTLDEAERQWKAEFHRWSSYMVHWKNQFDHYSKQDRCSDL

One assay has as its target Acetylcholinesterase (Homo sapiens) (UniProt P22303). The assay can be described thus: Acetylcholinesterase (AChE) small molecule antagonists: colormetric cell-based qHTS assay (AID 1347395). Note: nearly all actives have a fitted effect of over 30% in size. The note with it: SH-SY5Y cells AChE activity, colorimetric (Ellman); series mostly up to 115 µM. The gist of the method: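 Homogeneous whole-cell format. SH-SY5Y cells seeded overnight, dosed with compound (30 min, 37 C, 5% CO2), then given DTNB/acetylthiocholine cocktail for 90 min at 37 C; colorimetric signal.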
For `OCCNCc1ccccc1`, the Potency result was “inactive”.
Consider `CC(C)CCCC(C)CC=O` (stereo not drawn), for which the Potency entry was “inactive”.
Take `COC(=O)/C=C\C(=O)O`: the Potency result was “inactive”.
Still for that read-out and setting: the result for `CC(=O)OCCc1ccccc1` reads “inactive”; that for `CNCc1cc(F)ccc1Oc1ccc(Cl)c(Cl)c1`, “inactive”.
Same read-out and setting: the result for `COC(=O)c1cc(Cl)ccc1OC` reads “inactive”.
On the same count and under the same terms, the result for `O=[N+]([O-])c1ccc(Cl)cc1Cl` reads “inactive”.
For the compound `C=C(C)C(=O)OCCCCCCCCCCOC(=O)C(=C)C`, the Potency result is “inactive”.
On the same count and under the same terms, the result for `CC1OC(=O)C(C)OC1=O` (stereo not drawn) reads “inactive”.
Same read-out and setting: for `Nc1nc(N)nc(-c2cc(Cl)ccc2Cl)n1` the value was “inactive”; for `CCCCC/C=C\CCC=O`, “inactive”; for `CC(C)(C)c1ccc(-c2ccc(C(C)(C)C)cc2)cc1`, “inactive”.
On the same count and under the same terms, for `CCCCCCCCCCCC(=O)[O][Sn]([CH2]CCC)([CH2]CCC)[O]C(=O)CCCCCCCCCCC` the value was “inactive”.
For the compound `CCCC(=O)OC/C=C(\C)CCC=C(C)C`, the Potency entry was “inactive”.
On the same count and under the same terms, the result for `O=C(Nc1cccc([N+](=O)[O-])c1)c1cc2ccccc2cc1O` reads “inactive”; that for `CC(CC1c2ccccc2CCc2ccccc21)CN(C)C` (stereo not drawn), “inactive”; that for `O=C(Nc1ccc(Cl)cc1)Nc1ccc(Cl)c(C(F)(F)F)c1`, “inactive”.
Same read-out and setting: for `O=C(O)C(O)[C@H](O)[C@@H](O)[C@H](O)[C@H](O)CO` (stereo partly drawn) the value was “inactive”; for `CCCCCc1ccco1`, “inactive”.
The same measure, in the same setting: for `CCCCCCCCC1CCC(=O)O1` (stereo not drawn) the value was “inactive”; for `CCCCCOc1ccccc1/C(=C\SC)n1ccnc1`, “inactive”; for `CC(C)=CCCC(C)O` (stereo not drawn), “inactive”.
Turning to `Cn1cnc2ncnc(N)c21`, the Potency result was “inactive”.
Turning to `CCOc1ccccc1O`, the Potency entry was “inactive”.
Still for that read-out and setting: the result for `COC(=O)CC(C(C)=O)C(=O)OC` (stereo not drawn) reads “inactive”; that for `COC(=O)CCSCCC(=O)OC`, “inactive”.
With `CCO`, the Potency result was “inactive”.
The same measure, in the same setting: for `Cc1c(Cl)cccc1Nc1ccccc1C(=O)O` the value was “inactive”.
Regarding `CCCC1CCCC(=O)O1` (stereo not drawn), the Potency result is “inactive”.
As for `COC(=O)/C=C/C(C)=C\C=C\C(C)=C\C=C\C=C(C)\C=C\C=C(C)\C=C\C(=O)O`, the Potency result was “inactive”.
On the same count and under the same terms, for `CCCCOC(=O)CC` the value was “inactive”.
Same read-out and setting: for `OC[C@H]1O[C@@H](O[C@@H]2[C@@H](CO)O[C@](O)(CO)[C@H]2O)[C@H](O)[C@@H](O)[C@H]1O` the value was “inactive”; for `Cc1ccc(O)c([N+](=O)[O-])c1`, “inactive”.
With `O=C(O)Cc1ccc(OCCNC[C@H](O)c2ccccc2)cc1`, the Potency entry was “inactive”.
Still for that read-out and setting: the result for `CC(C)CCOC(=O)CC(C)C` reads “inactive”; that for `CC=O`, 41.8 µM (active).
Same read-out and setting: the result for `COc1c(N2CCNC(C)C2)c(F)cc2c(=O)c(C(=O)O)cn(C3CC3)c12` (stereo not drawn) reads “inactive”.
Same read-out and setting: the result for `O=c1cc(-c2ccccc2)oc2ccc3ccccc3c12` reads “inactive”.
In the case of `CC(C)(C)c1ccc(C=O)cc1`, the Potency result was “inactive”.

Another assay shares this target. The assay is described as follows: Acetylcholinesterase (AChE) small molecule antagonists: enzyme-based qHTS assay (AID 1347397). Note: nearly all actives have a fitted effect of over 55% in size. The note with it: Potency: AChE enzyme activity inhibition; outcome: AChE enzyme activity inhibition; series mostly up to 115 µM. The gist of the method: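 Recombinant human AChE (50 mU/mL) preincubated with compound 30 min at room temperature; acetylthiocholine plus DTNB then added, and thiocholine formation read colorimetrically after 10 min at room temperature. DMSO served as vehicle control.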
Consider `OCCNCc1ccccc1`, for which the Potency result is “inactive”.
With `CC(C)CCCC(C)CC=O` (stereo not drawn), the Potency result is “inactive”.
The same measure, in the same setting: the result for `COC(=O)/C=C\C(=O)O` reads “inactive”; that for `CC(=O)OCCc1ccccc1`, “inactive”.
On the same count and under the same terms, the result for `CNCc1cc(F)ccc1Oc1ccc(Cl)c(Cl)c1` reads “inactive”; that for `COC(=O)c1cc(Cl)ccc1OC`, “inactive”; that for `O=[N+]([O-])c1ccc(Cl)cc1Cl`, “inactive”.
Same read-out and setting: for `C=C(C)C(=O)OCCCCCCCCCCOC(=O)C(=C)C` the value was “inactive”.
With `CC1OC(=O)C(C)OC1=O` (stereo not drawn), the Potency result is “inactive”.
On the same count and under the same terms, the result for `Nc1nc(N)nc(-c2cc(Cl)ccc2Cl)n1` reads “inactive”; that for `CCCCC/C=C\CCC=O`, “inactive”.
The same measure, in the same setting: for `CC(C)(C)c1ccc(-c2ccc(C(C)(C)C)cc2)cc1` the value was “inactive”; for `CCCCCCCCCCCC(=O)[O][Sn]([CH2]CCC)([CH2]CCC)[O]C(=O)CCCCCCCCCCC`, “inactive”; for `CCCC(=O)OC/C=C(\C)CCC=C(C)C`, “inactive”.
The same measure, in the same setting: the result for `O=C(Nc1cccc([N+](=O)[O-])c1)c1cc2ccccc2cc1O` reads “inactive”; that for `CC(CC1c2ccccc2CCc2ccccc21)CN(C)C` (stereo not drawn), “inactive”.
Regarding `O=C(Nc1ccc(Cl)cc1)Nc1ccc(Cl)c(C(F)(F)F)c1`, the Potency result is “inactive”.
On the same count and under the same terms, for `O=C(O)C(O)[C@H](O)[C@@H](O)[C@H](O)[C@H](O)CO` (stereo partly drawn) the value was “inactive”; for `CCCCCc1ccco1`, “inactive”; for `CCCCCCCCC1CCC(=O)O1` (stereo not drawn), “inactive”.
Still for that read-out and setting: for `CCCCCOc1ccccc1/C(=C\SC)n1ccnc1` the value was “inactive”; for `CC(C)=CCCC(C)O` (stereo not drawn), “inactive”.
Same read-out and setting: the result for `Cn1cnc2ncnc(N)c21` reads “inactive”.
On to `CCOc1ccccc1O`, for which the Potency entry was “inactive”.
Regarding `COC(=O)CC(C(C)=O)C(=O)OC` (stereo not drawn), the Potency entry is “inactive”.
Regarding `COC(=O)CCSCCC(=O)OC`, the Potency entry was “inactive”.
The same measure, in the same setting: for `CCO` the value was “inactive”; for `Cc1c(Cl)cccc1Nc1ccccc1C(=O)O`, “inactive”; for `CCCC1CCCC(=O)O1` (stereo not drawn), “inactive”.
Same read-out and setting: the result for `COC(=O)/C=C/C(C)=C\C=C\C(C)=C\C=C\C=C(C)\C=C\C=C(C)\C=C\C(=O)O` reads “inactive”; that for `CCCCOC(=O)CC`, “inactive”; that for `OC[C@H]1O[C@@H](O[C@@H]2[C@@H](CO)O[C@](O)(CO)[C@H]2O)[C@H](O)[C@@H](O)[C@H]1O`, “inactive”.
Same read-out and setting: for `Cc1ccc(O)c([N+](=O)[O-])c1` the value was “inactive”; for `O=C(O)Cc1ccc(OCCNC[C@H](O)c2ccccc2)cc1`, “inactive”; for `CC(C)CCOC(=O)CC(C)C`, “inactive”.
Regarding `CC=O`, the Potency was 74.3 µM (active).
The same measure, in the same setting: the result for `COc1c(N2CCNC(C)C2)c(F)cc2c(=O)c(C(=O)O)cn(C3CC3)c12` (stereo not drawn) reads “inactive”; that for `O=c1cc(-c2ccccc2)oc2ccc3ccccc3c12`, “inactive”.
Same read-out and setting: for `CC(C)(C)c1ccc(C=O)cc1` the value was “inactive”.
